What all share (test): NCI-60 one-dose screen, 48 h (100 = growth as untreated, 0 = no growth, -100 = all killed)
Holding throughout (details): 10 µM unless noted

For experiment [1], the system named is NCI-H23 lung.
For experiment [2], the system named is NCI-H226 lung.
Experiment [3] relates to NCI-H322M lung.
For experiment [4], the system named is HOP-62 NSCLC.
Experiment [5] concerns NCI-H460 lung.
For experiment [6], the system named is HOP-92 NSCLC.
For experiment [7], the system named is NCI-H522 lung.
Experiment [8] concerns A549/ATCC NSCLC.
In experiment [9] the test system is 786-0 renal.
In experiment [10] the test system is COLO 205 colon.
Experiment [11] has as its system DU-145 prostate.
Experiment [12] deals with K-562 leukemia.
The subject of experiment [13] is MALME-3M melanoma.
The subject of experiment [14] is MDA-MB-231 breast.
In experiment [15] the test system is RXF 393 renal.
In experiment [16] the test system is SF-268 CNS.
The subject of experiment [17] is SF-295 CNS.
For experiment [18], the system named is SF-539 CNS.
In experiment [19] the test system is UACC-257 melanoma.
For experiment [20], the system named is M14 melanoma.

The text below walks through data of PubChem BioAssay (NCI).

Structures are written as SMILES. This is part of a sample that, as a whole, favours compounds with a hit. Of some 83,000 tested, about 20% had one in any assay.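 Values shown are percent growth following 48 h exposure of cells in 96-well plates to a single concentration of compound; below 10 was considered active.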 Unmarked numbers belong to inactive results. The source made the active and inactive calls.

As to `COc1ccc(C2CC(c3ccc(Nc4nc(Nc5ccc(F)cc5)nc(Nc5ccc(F)cc5)n4)cc3)=NN2C(C)=O)cc1` (stereo not given), the growth in experiment [1] was 75.7%; in experiment [2], 106%; in experiment [3] it was 87.5%; in experiment [4], 96.7%; in experiment [5], 101%; in experiment [6] it was -13.6% (active). Also, the growth was 83.1% in [7]; 82.5% in experiment [8]; 82% in experiment [9]; 111% in experiment [10]; 115% in experiment [11]; 83.1% in [12]. In addition, the growth in [13] is 78.1%; in experiment [14] it was 122%; in experiment [15], 94.4%; in [16], 103%; in experiment [17], 81.2%; in experiment [18], 92.1%. Also, the values for the growth in experiment [19] and in experiment [20] were 111% and 100%, respectively.
For `CC(C)(CO)N(CCO)CCO`, the growth is 97.3% in experiment [1]; 94% in [2]; 95.4% in [3]; 110% in experiment [4]; 110% in [5]; 78.9% in [6]. Moreover, the growth in experiment [7] was 95.9%; in experiment [8], 114%; in [9], 102%; in experiment [10], 123%; in [11] it was 118%; in [12] it was 101%. For the same compound, the growth is 105% in [13]; 104% in experiment [14]; 104% in experiment [15]; 104% in experiment [16]; 108% in experiment [17]; 97.4% in experiment [18]. Also, the growth in experiment [19] was 116%; in experiment [20] it was 108%.
For `O=C(O)C1CN(c2cccc(Cl)c2)N(c2cccc(Cl)c2)C1=O` (stereo not given), the growth was 89.8% in experiment [1]; 92.8% in [2]; 83.9% in experiment [3]; 88% in [4]; 102% in experiment [5]; 101% in experiment [6]. Further, the growth in [7] is 87.1%; in [8] it was 105%; in experiment [9], 96.5%; in experiment [10], 94.5%; in experiment [11] it was 96.2%; in experiment [12], 101%. Besides, the growth in experiment [13] is 70.8%; in experiment [14], 85.1%; in [15] it was 94.9%; in experiment [16], 81.7%; in experiment [17], 95.6%; in experiment [18], 100%. The growth was 99.3% in experiment [19] and 87.8% in [20].
For the compound `CCNCc1ccc(O)c2ncccc12`, the growth is 24.1% in experiment [1]; 62.4% in [2]; 38% in experiment [3]; 27.8% in experiment [4]; 20% in [5]; -8.24% (active) in [6]. Besides, the growth in [7] was 8.59% (active); in experiment [8], 17.6%; in experiment [9], 39.6%; in experiment [10], 80.7%; in experiment [11] it was 37%; in experiment [12], 13.9%. In addition, the growth in experiment [13] was 60.6%; in [14], 46.9%; in experiment [15], 60.3%; in experiment [16], 35.2%; in experiment [17], 39.9%; in experiment [18], 25.1%. Besides, the growth in experiment [19] was 9.76% (active); in experiment [20] it was 33.8%.
With `C#CC#CC#CC#CC#CC#CC#CC#CCC1OCC(COC(=O)O[C@@H](C(=O)O[C@H]2C[C@@]3(O)[C@@H](OC(=O)c4ccccc4)[C@@H]4[C@]5(OC(C)=O)CO[C@@H]5C[C@H](O)[C@@]4(C)C(=O)[C@H](OC(C)=O)C(=C2C)C3(C)C)[C@@H](NC(=O)c2ccccc2)c2ccccc2)O1` (stereo not given in full), the growth in experiment [1] was 35.2%; in experiment [2], 37.6%; in experiment [3] it was 29.1%; in experiment [4], 30.4%; in [5] it was 5.88% (active); in [6], 58.2%. In addition, the growth in experiment [7] is 24.3%; in experiment [8], 18.7%; in experiment [9] it was 32.1%; in experiment [10] it was 12.6%; in experiment [11], 6.68% (active); in experiment [12], 12.6%. The growth was 41.9% in experiment [13]; 20% in experiment [14]; -9.54% (active) in [15]; 34.4% in experiment [16]; 4.59% (active) in [17]; -0.927% (active) in [18]. Also, the growth in [19] was 53%; in [20], -22% (active).
On to `C#Cc1cccc(Oc2ccc(NC(=O)CCl)cc2)c1`, for which the growth in experiment [1] is 20.7% [8.25 µM]; in experiment [2], 55.9% [8.25 µM]; in [3] it was 100% [8.25 µM]; in [4], 83.5% [8.25 µM]; in experiment [5], 19% [8.25 µM]; in experiment [6], 81.2% [8.25 µM]. The growth is -32.6% [8.25 µM] (active) in experiment [7]; 68.3% [8.25 µM] in experiment [8]; 74.8% [8.25 µM] in experiment [9]; 61.6% [8.25 µM] in experiment [10]; 72% [8.25 µM] in [11]; 7.79% [8.25 µM] (active) in [12]. For the same compound, the growth in experiment [13] was 21.3% [8.25 µM]; in [14] it was 41.1% [8.25 µM]; in experiment [15], 62.6% [8.25 µM]; in experiment [16] it was 49.5% [8.25 µM]; in experiment [17] it was 85.5% [8.25 µM]; in experiment [18], 47% [8.25 µM]. Also, the values for the growth in experiment [19] and in [20] were 75.8% [8.25 µM] and 24.6% [8.25 µM], respectively.
For `CCN=C1C=CC(=C(c2ccc(N(C)C)cc2)c2ccc(N(C)C)cc2)c2ccccc21`, the growth in experiment [1] is -5.87% (active); in experiment [2], -7.49% (active); in experiment [3], -30.1% (active); in experiment [4] it was -55.5% (active); in [5], -36.8% (active); in [6] it was -21.5% (active). Moreover, the growth in experiment [7] is -36.8% (active); in experiment [8], 1.14% (active); in experiment [9], -11% (active); in [10], -79% (active); in experiment [11], 1.96% (active); in experiment [12] it was 10.9%. In addition, the growth in experiment [13] is -48.4% (active); in [14], -12% (active); in experiment [15] it was -29.2% (active); in experiment [16] it was -8.78% (active); in experiment [17], -37.5% (active); in experiment [18], -57.4% (active). Further, the growth in [19] was -10.1% (active); in experiment [20] it was -42.2% (active).
